Measurements from PubChem BioAssay (NCATS).
Results filed as inconclusive are left out. A number with no mark means an inactive call. Calls of active or inactive are those of the source. Calls follow the shape of the dose curve; as a rule, active = well fitted inhibition curve with a large enough effect; inconclusive = small, poorly fitted or top-dose-only effect; inactive = flat fitted curve, though single readings scatter.

target: Glutathione peroxidase 1 (Homo sapiens) (UniProt P07203); assay: Primary qHTS Assay for Inhibitors of Recombinant Selenoprotein Glutathione Peroxidase 1 (GPX1) (AID 1845191); conditions: recombinant GPX1, GR-coupled NADPH fluorescence, 15 min; series mostly up to 48.8 µM; activity, negative = inhibition: at the top concentration; also: nearly all actives have a fitted effect of over 65% in size
From the text: Assay Provider: Elias S.J. Arner MD PhD.
Department of Medical Biochemistry and Biophysics
Karolinska Institutet, Solna, Stockholm, Sweden
Selenoprotein glutathione peroxidases (GPX), like the ubiquitously expressed GPX1 and the ferroptosis modulator GPX4, enact their antioxidant activities by reducing hydroperoxides using glutathione. […] GPX1 and GPX4 inhibitors have thus shown promise as anti-cancer agents. Existing inhibitors are often promiscuous, or modulate GPX activity only indirectly, so novel direct inhibitors identified through screening against GPX1 and GPX4 could be valuable. Here, we developed optimized glutathione reductase (GR)-coupled GPX assays for the biochemical high-throughput screen (HTS) of almost 12,000 compounds with known mechanisms of action. Initial hits were triaged using a GR counter-screen, assessed for isoform specificity using a separate GPX2 assay, and were assessed for general selenocysteine-targeting activity using a thioredoxin reductase (TXNRD1) assay. With this suite of assays, we identified novel GPX1/GPX2- and GPX4-specific inhibitors and can here present a validated pipeline for future discovery research for selenoprotein-targeting agents.
SEQUENCE No. (e.g., 1, 2, 3, etc.); […] (e.g., Cells, Incubation, Reagent, etc.); VALUE; DESCRIPTION.
1; Reagent 1; 3 uL; GPx1 enzyme or no enzyme control in 1536-well, black, solid Greiner assay plate.
2; Compound; 25 nL; Kalypsis pin tool (Wako USA) equipped with a 1536-well pin head.
3; Incubation; 30 min; room temperature.
4; Reagent 2; 1 uL; 10 nM GPX1, 1 mM GSH, 0.5 mM CHP, 0.5 mM NADPH, 100 nM GR, 0.01% BSA substrate
5; Detection; Fluorescence; ViewLux microplate reader, excitation 340 nm and emission 450 nm.
6; Incubation; 15 min; room temperature.
7; Detection; Fluorescence; ViewLux microplate reader, excitation 340 nm and emission 450 nm.
NOTES (numbers refer to Sequence numbers above)
1. 3 uL of 16.66 nM GPX1 and 0.016% BSA in assay buffer (50 mM Tris-HCl, 2 mM EDTA (pH 7.5), 150 mM NaCl) was added to columns 3-48 of 1536-well assay plates using a BioRAPTR Flying Reagent Dispenser (Let's Go Robotics (LGR), Carlsbad, CA). A no-enzyme control (0.01% BSA in TES assay buffer) was added to columns 1-2.
2. 25 nL of test compounds and DMSO controls were added to each well with a pin tool (Kalypsys).
3. The assay plates were incubated for 30 minutes at room temperature.
4. 1 uL of master mix (500 nM glutathione reductase (GR), 5 mM reduced glutathione (GSH), 2.5 mM NADPH in assay buffer) was added. 1 uL of cumene hydroperoxide (CHP) ([2.5 mM] in 50% EtOH) was then added within 5 minutes to initiate the reaction. Final concentrations were: 10 nM GPX1, 1 mM GSH, 0.5 mM CHP, 0.5 mM NADPH, 100 nM GR, 0.01% BSA.
5. Initial fluorescence readout (t=0) at 340/450 nm was measured using a ViewLux multimodal detector (PerkinElmer, Waltham, MA).
7. Endpoint fluorescence readout (t=15) at 340/450 nm was measured 15 min after room temperature incubation.
Potency is read from the fitted curve at half-maximal effect.

Glutathione peroxidase 1 (Homo sapiens), sequence (P07203 whole entry, looked up): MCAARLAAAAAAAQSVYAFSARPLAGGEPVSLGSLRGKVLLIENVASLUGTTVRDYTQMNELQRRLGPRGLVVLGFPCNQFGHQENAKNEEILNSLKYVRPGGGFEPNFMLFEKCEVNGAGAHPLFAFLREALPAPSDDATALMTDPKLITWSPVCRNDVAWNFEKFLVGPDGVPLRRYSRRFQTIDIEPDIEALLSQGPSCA

Q: For CCC(Sc1nnc2c(n1)[nH]c1ccccc12)C(=O)N1c2ccccc2Sc2ccccc21 (stereo not given), which “activity, negative = inhibition” value is on record?
A: 3.54%

Q: C/C(=N\N=C(N)N)c1ccc(NC(=O)Nc2ccc(/C(C)=N/N=C(N)N)cc2)cc1 was tested. Which “outcome” value did it give?
A: inactive

Q: CCCCCCCCCCCCCCCC(=O)OCC=C(C)C=CC=C(C)C=CC1=C(C)CCCC1(C)C was tested. Which “outcome” value did it give?
A: inactive

Q: For CC1CCc2c(cc(Br)c(F)c2Br)N1C=O (stereo not given), which “outcome” value is on record?
A: inactive

Q: With Cc1nc2c(C#N)c[nH]n2c(=O)c1C(C)C as the molecule, how does the “activity, negative = inhibition” value read?
A: -0.35%

Q: Which “activity, negative = inhibition” value does the source give for CO[C@H]1O[C@@H]2O[C@@]3(C)CC[C@H]4[C@H](C)CC[C@@H]([C@@H]1C)[C@@]24OO3 here?
A: -5%

Q: How did the “activity, negative = inhibition” value turn out when O=C(O)C[C@@H]1CC[C@H](NC(=O)Cc2cccs2)B(O)O1 was run?
A: -1.51%

Q: With O=[N+]([O-])c1cc(S(=O)(=O)Nc2ccc(O)c3ccccc23)ccc1Cl as the molecule, how does the “activity, negative = inhibition” value read?
A: -22.7%

Q: Cc1cccc(N2C(=O)N(Cc3ccc(C(C)(C)C)cc3)c3ccccc3S2(=O)=O)c1 was tested. Which “outcome” value did it give?
A: inactive

Q: For CC1CC2C3CCC4=CC(=O)C=CC4(C)C3(F)C(O)CC2(C)C1(O)C(=O)COC(=O)c1cccc(S(=O)(=O)O)c1 (stereo not given), which “outcome” value is on record?
A: inactive

Q: How did the “outcome” value turn out when OCC1OC(c2ccc(Cl)c(Cc3ccc(OC4CCOC4)cc3)c2)C(O)C(O)C1O (stereo not given) was run?
A: inactive

Q: For O=NCc1ccc([N+](=O)[O-])o1, which “activity, negative = inhibition” value is on record?
A: -14.5%

Q: With CN1CCc2cc(Nc3ncc(C4CC4)c(NCCCNC(=O)C4CCC4)n3)ccc2C1 as the molecule, how does the “outcome” value read?
A: inactive

Q: CO/N=C(\C(=O)N[C@@H]1C(=O)N2C(C(=O)O)=C(Cn3ccc(=N)n3CCO)CS[C@H]12)c1csc(N)n1 was tested. Which Potency did it give?
A: 18 µM (active)

Q: Which “activity, negative = inhibition” value does the source give for Clc1ccc(CCCOCCCN2CCCCC2)cc1 here?
A: -3.24%

Q: With CC(C)(O)CNc1ncc(-c2ccnc(Nc3ccnc(Cl)c3)n2)c(CC2CC2)n1 as the molecule, how does the “outcome” value read?
A: inactive

Q: For Cn1c(=O)cc(N2CCC[C@@H](N)C2)n(Cc2cc(F)ccc2C#N)c1=O, which “activity, negative = inhibition” value is on record?
A: -8.65%

Q: Which “outcome” value does the source give for COc1ccc(-c2cc(-c3ccc4c(c3)NC(=O)CO4)nc3c2COc2ccc(C)cc2-3)cc1 here?
A: inactive

Q: With CCC1OC(=O)C(C)C(OC2CC(C)(OC)C(O)C(C)O2)C(C)C(OC2OC(C)CC(N(C)C)C2O)C(C)(O)CC(C)C2NC(COCCOC)OC(C2C)C1(C)O (stereo not given) as the molecule, how does the “outcome” value read?
A: inactive

Q: How did the “outcome” value turn out when C[N+]1(C)[C@@H]2CC(OC(=O)C(O)(c3cccs3)c3cccs3)C[C@H]1[C@H]1O[C@@H]12 (stereo not given in full) was run?
A: inactive

Q: For CC(NC(=O)c1ccccc1N=Cc1c(O)ccc2ccccc12)c1ccccc1 (stereo not given), which Potency is on record?
A: inactive

Q: For CCO/N=C(\C(=O)N[C@@H]1C(=O)N2C(C(=O)O)=C(Sc3nc(-c4cc[n+](C)cc4)cs3)CS[C@H]12)c1nsc(NP(=O)(O)O)n1, which Potency is on record?
A: 4.04 µM (active)

Q: CN(Cc1cccc(N2CCN(C(c3ccccc3)c3ccccc3)CC2)c1)[S+](C)(=O)[O-] was tested. Which “activity, negative = inhibition” value did it give?
A: 1.17%

Q: For CC(=O)OC1CC(OC2C(O)CC(OC3C(O)CC(OC4CCC5(C)C(CCC6C5CCC5(C)C(C7=CC(=O)OC7)CCC65O)C4)OC3C)OC2C)OC(C)C1O (stereo not given), which “activity, negative = inhibition” value is on record?
A: -8.69%

Q: For Cc1ccc2c(c1)-c1nc(-c3ccc(Cl)cc3)cc(-c3coc4ccccc4c3=O)c1CO2, which “activity, negative = inhibition” value is on record?
A: -7.89%

Q: With C=C(NC(=O)C(=C)NC(=O)c1csc(C2=N[C@H]3c4csc(n4)[C@H]4NC(=O)c5csc(n5)[C@H]([C@@](C)(O)[C@@H](C)O)NC(=O)[C@H]5CSC(=N5)C(=CC)NC(=O)[C@H]([C@@H](C)O)NC(=O)c5csc(n5)[C@]3(CC2)NC(=O)[C@H](C)NC(=O)C(=C)NC(=O)[C@H](C)NC(=O)[C@H](C(C)CC)N[C@@H]2C=Cc3c([C@H](C)O)cc(nc3[C@H]2O)C(=O)O[C@@H]4C)n1)C(N)=O (stereo not given in full) as the molecule, how does the “activity, negative = inhibition” value read?
A: -18.4%

Q: With C[N+]1(C)C2CC[C@H]1CC(OC(=O)C(O)c1ccccc1)C2 (stereo not given in full) as the molecule, how does the “activity, negative = inhibition” value read?
A: 4.79%

Q: Which “outcome” value does the source give for O=C(Cn1c(=O)oc2cc(S(=O)(=O)N3CCCCC3)ccc21)NCc1ccc(Cl)cc1 here?
A: inactive

Q: How did the “outcome” value turn out when CCCCCCCCCCCCCCCC(=O)OCC(O)C1OC(=O)C(O)=C1O (stereo not given) was run?
A: inactive

Q: How did the “activity, negative = inhibition” value turn out when CNCC(=O)OCc1cccnc1N(C)C(=O)OC(C)[n+]1cnn(C[C@](O)(c2cc(F)ccc2F)[C@@H](C)c2nc(-c3ccc(C#N)cc3)cs2)c1 (stereo not given in full) was run?
A: -23.9%

Q: How did the “activity, negative = inhibition” value turn out when CC(C)=C/C(C)=N\Nc1nncc2ccccc12 was run?
A: -6.06%

Q: For C=C1/C(=C/C=C2\CCC[C@]3(C)[C@@H]([C@H](C)CCCC(C)(C)O)CC[C@@H]23)C[C@@H](O)[C@@H](OCCCO)[C@@H]1O, which “outcome” value is on record?
A: inactive

Q: How did the “outcome” value turn out when CCC1OC(=O)[C@H](C)C(=O)[C@H](C)[C@@H](OC2O[C@H](C)C[C@H](N(C)C)[C@H]2O)[C@](C)(OC)C[C@@H](C)C(=O)[C@@H](C)[C@@H]2N(CCCCn3cnc(-c4cccnc4)c3)C(=O)O[C@]12C (stereo not given in full) was run?
A: inactive

Q: With NNCCc1ccc(NC(=O)CCCc2ccccc2)cc1 as the molecule, how does the “outcome” value read?
A: inactive

Q: With COc1ccc2c(O[C@H]3CC4C(=O)N(C)CCCC/C=C\[C@@H]5C[C@@]5(C(=O)NS(=O)(=O)C5CC5)NC(=O)[C@@H]4C3)cc(-c3nc(C(C)C)cs3)nc2c1C (stereo not given in full) as the molecule, how does the “activity, negative = inhibition” value read?
A: -2.81%

Q: Which “activity, negative = inhibition” value does the source give for NCc1ccc(Oc2ccccc2)cc1 here?
A: -6.12%

Q: With CCNC(=O)CCC/C=C\C[C@@H]1[C@@H](/C=C/[C@@H](O)CCc2ccccc2)[C@H](O)C[C@@H]1O as the molecule, how does the “outcome” value read?
A: inactive

Q: Which “outcome” value does the source give for Cn1cc(OCC(O)CNC(C)(C)C)c2ccccc2c1=O (stereo not given) here?
A: inactive

Q: Which “activity, negative = inhibition” value does the source give for CC1(COc2ccc(N3CCC(Oc4ccc(OC(F)(F)F)cc4)CC3)cc2)Cn2cc([N+](=O)[O-])nc2O1 (stereo not given) here?
A: -11.5%

Q: How did the “activity, negative = inhibition” value turn out when C[C@H]1O[C@]2(CS1)CN1CCC2CC1 was run?
A: -6.38%
